Screen size: about 320,000 compounds; about 22,000 (6.9%) were called active. Inconclusive results (about 27%) are left out. The list comes from a sample in which actives are over-represented; it also holds similar structures and randomly drawn compounds. Values without a mark were called inactive. Calls follow the shape of the dose curve; as a rule, active = well fitted inhibition curve with a large enough effect; inconclusive = small, poorly fitted or top-dose-only effect, or another doubt; inactive = no such curve, though single readings can be large or run the other way.
% is scaled to controls: 0 for no effect and ±100 for the full control effect; potency is read from the fitted curve at half-maximal effect.

The nature of this test: Primary qHTS for delayed death inhibitors of the malarial parasite plastid, 96 hour incubation. The conditions noted are these: P. falciparum luciferase reporter growth; series mostly up to 28.7 µM; activity change, negative = inhibition: at the top concentration. In short, it runs like this:
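P. falciparum expressing integrated firefly luciferase grown in erythrocytes (2% hematocrit, 0.05% parasitemia final) with compounds for 96 hours at 37 C, 5% CO2. Growth inhibition read as loss of luminescence after adding luciferase detection reagent.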
A general note: qHTS replaces the single test concentration by a dilution series.
For the compound `COc1ccc(-c2n[nH]c3c2CN(C(=O)c2ccc(F)cc2)CC3)cc1`, the “activity change, negative = inhibition” value is 52%.

As to `CN(C)S(=O)(=O)c1cccc(NC(=O)COC(=O)/C=C/c2cccs2)c1`, the “activity change, negative = inhibition” value was 55.6%.

Take `COc1ccccc1CN1CCN(Cc2cc(OC)c(OC)cc2OC)CC1`: the “activity change, negative = inhibition” value was -11.7%.

As for `CCN(CC)CCCNC(=O)c1c(O)c2cc(F)cc3c2n(c1=O)C(C)CC3` (centres undefined), the “activity change, negative = inhibition” value is 63.5%.

For `NS(=O)(=O)c1ccc(NC(=S)NC(=O)c2cccnc2)cc1`, the “activity change, negative = inhibition” value is 31.3%.

`COc1ccc(CCNS(=O)(=O)c2ccc(C(=O)NCc3ccco3)cc2)cc1OC`: the activity change, negative = inhibition is 11.4% [at 5.75 µM].

Regarding `Cc1ccc(CNC(=O)CCS(=O)(=O)c2ccc3c(c2)CC(C)N3C(=O)C2CC2)o1` (centres undefined), the Potency is 11.7 µM (active).

As for `c1ccc(NCc2cccc3ccccc23)nc1`, the “activity change, negative = inhibition” value was -21%.

In the case of `COc1cc(C2C(C(=O)Nc3ccccc3OC)=C(C)Nc3ncnn32)ccc1O` (centres undefined), the “activity change, negative = inhibition” value was -6.58%.

Turning to `O=C(NCCNc1ccccc1[N+](=O)[O-])c1ccccc1F`, the “activity change, negative = inhibition” value was 45.3%.

Regarding `O=C(Nc1ccc2oc(-c3ccc4ccccc4c3)nc2c1)c1cccs1`, the Potency was 4.65 µM (active).

For the compound `Cc1ccccc1CC1(CO)CCCN(Cc2ccc3c(c2)OCCO3)C1` (centres undefined), the Potency was 14.7 µM (active).

As to `COc1ccc(C2CC(c3cccs3)=NN2c2ccc(F)cc2)cc1OC` (centres undefined), the “activity change, negative = inhibition” value was 0%.

Regarding `Cn1ccc(=Nc2ccc(NC(=O)c3ccc(N=c4ccn(C)c5ccc([N+](=O)[O-])cc45)cc3)cc2)cc1`, the Potency is 0.165 µM (active).

As for `CC(C)CC(O)C1CCN(C(=O)CCc2nnc(-c3ccc4c(c3)OCO4)o2)CC1` (centres undefined), the “activity change, negative = inhibition” value is 26.7%.

`O=C(COC(=O)c1ccc([N+](=O)[O-])cc1Cl)NC(=O)c1ccccc1`: the “activity change, negative = inhibition” value is 28.7%.

As for `N#CCSc1nc2ccc(N3CCOCC3)cc2c(=O)n1CCc1ccccc1`, the Potency is 13.1 µM (active).

Turning to `CCNC(=O)Nc1ccc(S(=O)(=O)Nc2cnc(C)nc2C)cc1`, the “activity change, negative = inhibition” value is -11%.

On to `N#C/C=C/N1CCN(Cc2ccc3c(c2)OCO3)CC1`, for which the “activity change, negative = inhibition” value was 23.3%.

Turning to `O=C(C1CCCN(S(=O)(=O)c2ccc([N+](=O)[O-])cc2)C1)N1CCCCC1` (centres undefined), the “activity change, negative = inhibition” value is 83%.

In the case of `CCCNC(=O)C(=O)Nc1cc2c3c(c1)CCC(=O)N3CCC2`, the “activity change, negative = inhibition” value was 28.4%.

`Cc1cc(C)c(S(=O)(=O)c2ccc(F)cc2C)c(=O)[nH]1`: the “activity change, negative = inhibition” value was -2.87%.

As to `O=C(NCc1ccccc1)c1onc(CSc2nc3ccccc3[nH]2)c1C(=O)NCc1ccccc1`, the Potency is 1.85 µM (active).

Take `CSCCC(NC(=O)c1ccc(Cl)cc1Cl)C(=O)NNC(=O)c1csc(N2CCOCC2)n1` (centres undefined): the “activity change, negative = inhibition” value is 50.2%.

Turning to `COC(=O)CC1=NN(c2nc(C)cc(C)n2)C(=O)C1`, the “activity change, negative = inhibition” value is -5.91%.

`CC(=O)c1c(C)oc2ccc(NS(=O)(=O)c3ccccc3)cc12`: the “activity change, negative = inhibition” value was 27%.

For the compound `O=C(CCn1c(=S)[nH]c2cc3c(cc2c1=O)OCO3)NCc1ccc(Cl)cc1`, the Potency was 11.7 µM (active).

Regarding `CC(C[N+](C)(C)C)OC(N)=O` (centres undefined), the Potency was 9.53 µM (active).

Consider `C[N+](C)(C)CCNC(=O)c1cc[n+](Cc2ccccc2)c(/C=N/O)c1`, for which the “activity change, negative = inhibition” value is -21.3%.

Consider `Oc1ccccc1CN1CCN(C(c2ccccc2)c2ccccc2)CC1`, for which the Potency was 0.828 µM (active).

Take `O=C(Nc1c2c(nn1-c1ccccc1)CS(=O)(=O)C2)C1CCCC1`: the “activity change, negative = inhibition” value was 17.7%.

With `CCOC(=O)N1CCN(S(=O)(=O)c2ccc(-n3cnnn3)cc2)CC1`, the “activity change, negative = inhibition” value is 10.9%.

Consider `CC(C)n1c(=O)c(C=Nc2ccc(Br)cc2)c(O)n(Cc2ccco2)c1=O`, for which the Potency was 10.4 µM (active).

As for `Cc1ccc(-n2nc(C)c(C(=O)O)c2-n2cccc2)cc1`, the “activity change, negative = inhibition” value was 17.1%.

Turning to `CCOC(=O)C(Cc1ccccc1)NC(=O)CCC(=O)c1ccc(OC)cc1` (centres undefined), the “activity change, negative = inhibition” value was 28.2%.

For the compound `Cc1cccc(NC(=O)c2ccc3c(=O)n(CC4CCCO4)c(=S)[nH]c3c2)c1` (centres undefined), the “activity change, negative = inhibition” value was 2.86%.

In the case of `O=C1CCC([N+](=O)[O-])C(c2ccccc2Br)N1` (centres undefined), the “activity change, negative = inhibition” value was -26.5%.

With `O=C(CCNC(=O)c1ccccc1Cl)NCc1ccco1`, the “activity change, negative = inhibition” value is -28.5%.

On to `COc1ccc(NC(=O)c2cc([N+](=O)[O-])ccc2NC(=O)CNC2CCCCC2C)c(OC)c1` (centres undefined), for which the “activity change, negative = inhibition” value was 34.8%.

Take `CCN(CC)S(=O)(=O)c1cc(C(=O)Nc2cc(S(=O)(=O)N3CCOCC3)ccc2N2CCCC2)ccc1F`: the Potency is 2.62 µM (active).

For the compound `CCOC(=O)N1CCN(C(=O)C2CC(c3ccc(F)cc3)=NO2)CC1` (centres undefined), the Potency is 4.65 µM (active).

Regarding `O=C(O)c1ccc(S(=O)(=O)N2CCOCC2)o1`, the “activity change, negative = inhibition” value was 32.6%.

For the compound `CN(C)CCCSc1ccccc1NC(=O)/C=C/c1ccccc1`, the Potency was 12 µM (active).

Regarding `Cc1ccccc1NC(=O)CCNS(=O)(=O)c1ccc2[nH]c(=O)oc2c1`, the “activity change, negative = inhibition” value was -22.6%.

For the compound `CCc1ccc(S(=O)(=O)Nc2cc3c(cc2N2CCCCC2)n(C)c(=O)c(=O)n3C)cc1`, the “activity change, negative = inhibition” value was 12.4%.

For the compound `CCOc1ccc(NC(=S)N2CCC(NC(=O)c3ccccc3)CC2)cc1`, the “activity change, negative = inhibition” value is 14.6%.

With `COc1ccccc1Nc1nc(N)nc(CSC(=S)N2CCOCC2)n1`, the “activity change, negative = inhibition” value is 14.2%.

Take `COC(=O)CSc1nnc(NC(=O)CCc2ccccc2)s1`: the “activity change, negative = inhibition” value is 12.1%.

Consider `O=C(NCc1ccc(F)cc1)C1CCN(C(=O)Nc2ccc(F)cc2)CC1`, for which the “activity change, negative = inhibition” value was -3.5%.

As for `Cc1cccn2c(=O)c3cc(C(=O)NCCN4CCOCC4)c(=N)n(Cc4cccnc4)c3nc12`, the Potency was 7.38 µM (active).

Turning to `Cc1ccc(C(=O)Nc2ccn(C)n2)cc1`, the “activity change, negative = inhibition” value is 33.8%.

Consider `CC(Sc1nn(-c2ccc(Cl)cc2)c(=S)s1)C(=O)NCC1CCCO1` (centres undefined), for which the “activity change, negative = inhibition” value was 4.28%.

As to `O=C(NCCCN1CCOCC1)c1ccccc1NS(=O)(=O)c1ccc(Br)cc1`, the “activity change, negative = inhibition” value is -14.4%.

As to `CCOc1c(Nc2cccc(Cl)c2)c(=O)c1=O`, the Potency was 11.7 µM (active).

(Values after PubChem BioAssay AID504834 (National Center for Advancing Translational Sciences (NCATS), 2011).)
